Records with an inconclusive call do not appear. Activity calls are given as the source filed them. The call rests on the fitted dose curve; in most records, active means well fitted curve in the direction sought with a large enough effect; inconclusive means small, poorly fitted or top-dose-only effect, or another doubt; inactive means no such curve, though single readings can be large; an effect the other way counts as inactive or inconclusive. Non-standard residues stand in square brackets, D forms with d. Residues, ends and D or L forms follow the SMILES beside them. *: point of attachment. Nva = CCC[C@H](N)C(=O)O; Cbz = O=C(OCc1ccccc1)*
What was measured:
[1] = qHTS of pediatric cancer cell lines to identify multiple opportunities for drug repurposing: Primary screen for BT-37 cells (AID 1347094)
In short: (§1)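 Viability was measured as metabolically active cells after 48 hours of treatment, read by CellTiter-Glo luminescence. Compounds were tested at multiple final concentrations, giving concentration-response curves.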

[2] = qHTS of pediatric cancer cell lines to identify multiple opportunities for drug repurposing: Primary screen for NB-EBc1 cells (AID 1347095)
In short: as §1

[3] = qHTS of pediatric cancer cell lines to identify multiple opportunities for drug repurposing: Primary screen for U-2 OS cells (AID 1347096); further: nearly all actives have a fitted effect of over 50% in size
In short: (§2)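 Viability after 48 h compound treatment at 37C, 500-1,000 cells/well, read as ATP luminescence with CellTiter-Glo. Primary screens used 11-point (MIPE, 0.78 nM-46 µM) or 8-point (NPC, 0.59 nM-46 µM) final concentrations; follow-up screens used 11-point dilutions.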

[4] = qHTS of pediatric cancer cell lines to identify multiple opportunities for drug repurposing: Primary screen for Saos-2 cells (AID 1347097); further: nearly all actives have a fitted effect of over 40% in size
In short: as §1

[5] = qHTS of pediatric cancer cell lines to identify multiple opportunities for drug repurposing: Primary screen for SK-N-SH cells (AID 1347098); further: nearly all actives have a fitted effect of over 65% in size
In short: (§3)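 Cells (500-1,000/well) rested 5 h, then received compounds for 48 h; metabolically active cells were measured by CellTiter-Glo luminescence. Final concentrations spanned up to 46 µM (MIPE, 11-point) or 0.59 nM-46 µM (NPC, 8-point) in primary screens, 11-point in follow-ups.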

[6] = qHTS of pediatric cancer cell lines to identify multiple opportunities for drug repurposing: Primary screen for NB1643 cells (AID 1347099); further: nearly all actives have a fitted effect of over 50% in size
In short: as §1

[7] = qHTS of pediatric cancer cell lines to identify multiple opportunities for drug repurposing: Primary screen for LAN-5 cells (AID 1347100)
In short: as §2

[8] = qHTS of pediatric cancer cell lines to identify multiple opportunities for drug repurposing: Primary screen for BT-12 cells (AID 1347101); further: nearly all actives have a fitted effect of over 25% in size
In short: as §3

[9] = qHTS of pediatric cancer cell lines to identify multiple opportunities for drug repurposing: Primary screen for Rh18 cells (AID 1347102); further: nearly all actives have a fitted effect of over 65% in size
In short: as §2

[10] = qHTS of pediatric cancer cell lines to identify multiple opportunities for drug repurposing: Primary screen for OHS-50 cells (AID 1347103); further: nearly all actives have a fitted effect of over 40% in size
In short: as §3

[11] = qHTS of pediatric cancer cell lines to identify multiple opportunities for drug repurposing: Primary screen for RD cells (AID 1347104); further: nearly all actives have a fitted effect of over 55% in size
In short: as §1

[12] = qHTS of pediatric cancer cell lines to identify multiple opportunities for drug repurposing: Primary screen for MG 63 (6-TG R) cells (AID 1347105); further: nearly all actives have a fitted effect of over 50% in size
In short: as §1

[13] = qHTS of pediatric cancer cell lines to identify multiple opportunities for drug repurposing: Primary screen for control Hh wild type fibroblast cells (AID 1347106); further: nearly all actives have a fitted effect of over 55% in size
In short: as §2

[14] = qHTS of pediatric cancer cell lines to identify multiple opportunities for drug repurposing: Confirmatory screen for NB1643 cells (AID 1347109); further: nearly all actives have a fitted effect of over 45% in size
In short: as §2

[15] = qHTS of pediatric cancer cell lines to identify multiple opportunities for drug repurposing: Confirmatory screen for SK-N-MC cells (AID 1347111);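 further: cells exposed to compound for 48 h before the readout; nearly all actives have a fitted effect of over 70% in size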
In short: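 SK-N-MC cells at 500-1,000 cells/well in growth media were pre-incubated 5 h, then exposed to compounds at 11-point dilutions for 48 h at 37 degrees C, 5% CO2. Viability was read as CellTiter-Glo luminescence.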

[16] = qHTS of pediatric cancer cell lines to identify multiple opportunities for drug repurposing: Confirmatory screen for BT-12 cells (AID 1347112); further: nearly all actives have a fitted effect of over 55% in size
In short: as §2

[17] = qHTS of pediatric cancer cell lines to identify multiple opportunities for drug repurposing: Confirmatory screen for LAN-5 cells (AID 1347113); further: nearly all actives have a fitted effect of over 65% in size
In short: as §2

[18] = qHTS of pediatric cancer cell lines to identify multiple opportunities for drug repurposing: Primary screen for Rh30 cells (AID 1347107); further: nearly all actives have a fitted effect of over 75% in size
In short: as §2

[19] = qHTS of pediatric cancer cell lines to identify multiple opportunities for drug repurposing: Confirmatory screen for A673 cells (AID 1347110); further: nearly all actives have a fitted effect of over 65% in size
In short: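 A673 cells at 500-1,000 cells/well were dosed 5 h after plating, in dilution series up to 46 uM final; primary runs used 8 or 11 points and confirmatory runs used 11 points. Viability was read by CellTiter-Glo luminescence after 48 h, against DMSO and 2.3 uM bortezomib controls.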

[20] = qHTS of pediatric cancer cell lines to identify multiple opportunities for drug repurposing: Primary screen for Rh41 cells (AID 1347108); further: nearly all actives have a fitted effect of over 70% in size
In short: as §1
Potency means the concentration at half of the fitted maximal effect.

| Compound | Potency [1] | Potency [2] | Potency [3] | Potency [4] | Potency [5] | Potency [6] | Potency [7] | Potency [8] | Potency [9] | Potency [10] | Potency [11] | Potency [12] | Potency [13] | Potency [14] | Potency [15] | Potency [16] | Potency [17] | Potency [18] | Potency [19] | Potency [20] |
| --- | --- | --- | --- | --- | --- | --- | --- | --- | --- | --- | --- | --- | --- | --- | --- | --- | --- | --- | --- | --- |
| N[C@H]1CN(c2c(F)cc3c(=O)c(C(=O)O)cn(C4C[C@@H]4F)c3c2Cl)CC12CC2 (stereo partly specified) | inactive | inactive | inactive | inactive | inactive | inactive | 21.1 µM (active) | inactive | inactive | inactive | inactive | inactive | inactive | – | – | – | – | – | – | – |
| COc1cc(O)c2c(c1)C1OC1C[C@H](O)[C@H](O)C(=O)C=CC[C@H](C)OC2=O (stereo partly specified) | 19.3 µM (active) | 5.9 µM (active) | 18.7 µM (active) | 10.5 µM (active) | 6.07 µM (active) | 2.96 µM (active) | 5.26 µM (active) | 13.7 µM (active) | – | 19.3 µM (active) | 2.35 µM (active) | 18.7 µM (active) | – | 4.65 µM (active) | 9.27 µM (active) | 16.5 µM (active) | 7.37 µM (active) | – | – | – |
| CCC[C@@H](C=O)NC(=O)[C@H](CC(C)C)NC(=O)[C@H](CC(C)C)NC(=O)OCc1ccccc1 (Cbz-Leu-Leu-[Nva]-aldehyde) | 1.22 µM (active) | 0.372 µM (active) | 2.35 µM (active) | 1.18 µM (active) | 1.36 µM (active) | 0.469 µM (active) | 0.935 µM (active) | 2.17 µM (active) | 2.35 µM (active) | – | 0.935 µM (active) | 0.935 µM (active) | 5.26 µM (active) | 1.65 µM (active) | 0.414 µM (active) | 2.93 µM (active) | 1.47 µM (active) | 4.69 µM (active) | 1.17 µM (active) | – |
| OC[C@@H](O)[C@@H](O)[C@H](O)[C@@H](O)CO | inactive | inactive | inactive | inactive | inactive | inactive | inactive | inactive | inactive | inactive | inactive | inactive | inactive | – | – | – | – | – | – | inactive |
| COC1=C(OC)C(=O)C(CC=C(C)CCC=C(C)CCC=C(C)CCC=C(C)CCC=C(C)CCC=C(C)CCC=C(C)CCC=C(C)CCC=C(C)CCC=C(C)C)=C(C)C1=O | inactive | inactive | inactive | inactive | inactive | inactive | inactive | inactive | – | – | inactive | inactive | inactive | – | – | – | – | inactive | – | inactive |
| NC(=O)c1cccc(-c2cccc(OC(=O)NC3CCCCC3)c2)c1 | inactive | inactive | inactive | inactive | inactive | inactive | inactive | inactive | inactive | – | inactive | inactive | inactive | – | – | – | – | inactive | – | – |
| COC1=C2C[C@@H](C)C[C@H](OC)[C@@H](O)[C@@H](C)C=C(C)[C@H](OC(N)=O)[C@@H](OC)C=CC=C(C)C(=O)NC(=CC1=O)C2=O | 4.32 µM (active) | 0.743 µM (active) | inactive | inactive | 2.41 µM (active) | 4.18 µM (active) | 8.33 µM (active) | 6.11 µM (active) | 5.9 µM (active) | 6.85 µM (active) | 5.26 µM (active) | 14.8 µM (active) | – | 1.31 µM (active) | 1.04 µM (active) | – | 1.47 µM (active) | – | 2.61 µM (active) | 7.43 µM (active) |
| CC(C)C[C@@H](C=O)NC(=O)[C@H](CC(C)C)NC(=O)[C@H](CC(C)C)NC(=O)OCc1ccccc1 (Cbz-Leu-Leu-Leu-aldehyde) | 0.863 µM (active) | 0.166 µM (active) | 0.935 µM (active) | 0.743 µM (active) | 0.857 µM (active) | 0.372 µM (active) | 0.662 µM (active) | 1.53 µM (active) | 1.32 µM (active) | 0.685 µM (active) | 0.662 µM (active) | 0.372 µM (active) | 2.96 µM (active) | 1.17 µM (active) | 0.369 µM (active) | 1.17 µM (active) | 1.04 µM (active) | – | 1.17 µM (active) | 1.48 µM (active) |
| O=C(C=Cc1ccc(CN(CCO)CCc2c[nH]c3ccccc23)cc1)NO | 0.385 µM (active) | 0.148 µM (active) | 0.469 µM (active) | 0.372 µM (active) | 0.541 µM (active) | 0.166 µM (active) | 0.0935 µM (active) | 0.611 µM (active) | – | 0.243 µM (active) | 0.372 µM (active) | 0.59 µM (active) | 2.35 µM (active) | – | – | 1.17 µM (active) | – | 1.18 µM (active) | 0.369 µM (active) | 0.372 µM (active) |
| CC(C)(O)Cn1c(NC(=O)c2ccc(-c3cn[nH]c3)s2)nc2cc(CN3CCOCC3)ccc21 | 1.09 µM (active) | 0.743 µM (active) | 1.87 µM (active) | 0.743 µM (active) | 1.71 µM (active) | 0.743 µM (active) | 0.332 µM (active) | 3.43 µM (active) | 1.87 µM (active) | 1.22 µM (active) | 1.87 µM (active) | 3.72 µM (active) | 6.62 µM (active) | 0.329 µM (active) | 1.31 µM (active) | 1.04 µM (active) | 1.04 µM (active) | inactive | – | 1.18 µM (active) |
| Cc1ccc(O)c(C(CCN(C(C)C)C(C)C)c2ccccc2)c1 (stereo unspecified) | inactive | inactive | inactive | inactive | inactive | inactive | inactive | inactive | inactive | – | inactive | inactive | inactive | – | – | – | – | inactive | – | inactive |

Reference: PubChem BioAssay (NCATS)
